Among the data in PubChem BioAssay (Tox21) are Potency and outcome values, retold here.

Assay [1] is described as follows: qHTS assay to identify small molecule antagonists of the peroxisome proliferator-activated receptor delta (PPARd) signaling pathway - cell viability counter screen (AID 743213; active = well fitted curve in the direction sought with a large enough effect in the repeat runs; an effect the other way counts as inactive or inconclusive; note: nearly all actives have a fitted effect of over 50% in size). Put shortly:
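Viability counter-screen, qHTS format: PPARd-bla HEK293H, L165041 300 nM final, 17 h compound exposure at 37 C, CellTiter-Glo luminescence after 30 min RT.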

For assay [2], the target named is Bile acid receptor (Homo sapiens) (UniProt Q96RI1). Put plainly: qHTS assay to identify small molecule agonists of the farnesoid-X-receptor (FXR) signaling pathway (AID 743220; active = well fitted activation curve with a large enough effect in the signal ratio in the repeat runs, not every such curve was filed as active; the % refers to the signal ratio). Put shortly: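 Beta-lactamase reporter under UAS control in GeneBLAzer FXR HEK 293T cells (5000/well) measured with LiveBLAzer FRET substrate after 2 h at room temperature. Compound exposure lasted 16 h at 37C.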
Sequence of Bile acid receptor (Homo sapiens) (Q96RI1 whole entry, looked up): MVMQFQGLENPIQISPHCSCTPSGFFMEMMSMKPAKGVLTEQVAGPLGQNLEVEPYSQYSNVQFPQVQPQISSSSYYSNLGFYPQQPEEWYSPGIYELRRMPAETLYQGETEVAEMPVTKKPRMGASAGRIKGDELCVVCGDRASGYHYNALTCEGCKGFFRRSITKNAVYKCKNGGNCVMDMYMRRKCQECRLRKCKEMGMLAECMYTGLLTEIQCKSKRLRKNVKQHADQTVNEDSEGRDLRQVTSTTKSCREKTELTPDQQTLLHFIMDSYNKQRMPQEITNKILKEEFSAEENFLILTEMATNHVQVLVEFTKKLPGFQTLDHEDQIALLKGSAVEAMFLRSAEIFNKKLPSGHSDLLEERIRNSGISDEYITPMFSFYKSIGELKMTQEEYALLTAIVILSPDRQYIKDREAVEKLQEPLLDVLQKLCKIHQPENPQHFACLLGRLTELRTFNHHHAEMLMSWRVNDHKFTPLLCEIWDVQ
Background: qHTS replaces the single test concentration by a dilution series.

Assay [3] can be described thus: qHTS assay to identify small molecule antagonists of the farnesoid-X-receptor (FXR) signaling pathway - cell viability counter screen (AID 743221; active = well fitted cell-killing curve with a large enough effect in the repeat runs, not every such curve was filed as active; note: nearly all actives have a fitted effect of over 50% in size). Put shortly: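 Cytotoxicity counter screen run in the FXR-bla reporter wells: HEK 293T cells exposed to compound with 50 uM (final) chenodeoxycholic acid for 16 h, 37 C, then viability measured by CellTiter-Glo luminescence after 30 min, room temperature.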

Assay [4] has as its target Vitamin D3 receptor (Homo sapiens) (UniProt P11473). Put plainly: qHTS assay to identify small molecule agonists of the vitamin D receptor (VDR) signaling pathway (AID 743222). The essentials:
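Quantitative HTS agonist-mode screen: compounds in DMSO were pin-transferred onto VDR-bla cells and incubated 16 h at 37C, 5% CO2. Reporter activity was detected with LiveBLAzer B/G FRET substrate after 2 h at room temperature.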

For assay [5] the target is unchanged. Put plainly: qHTS assay to identify small molecule antagonists of the vitamin D receptor (VDR) signaling pathway (AID 743223; active = well fitted inhibition curve with a large enough effect in the signal ratio in the repeat runs, not every such curve was filed as active; the % refers to the signal ratio). Put shortly:
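Antagonist mode: compound added to VDR-bla cells alongside agonist 1alpha,25-dihydroxyvitamin D3 (3 nM final), incubation 16 h at 37C. Read-out is LiveBLAzer FRET fluorescence, 2 h at room temperature.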

Assay [6] in a line: qHTS assay to identify small molecule agonists of the vitamin D receptor (VDR) signaling pathway - cell viability counter screen (AID 743224; active = well fitted curve in the direction sought with a large enough effect in the repeat runs; an effect the other way counts as inactive or inconclusive; note: nearly all actives have a fitted effect of over 50% in size; note: potency is the fitted concentration of half-maximal effect). Put shortly: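 Viability is measured in the same wells as the VDR-bla reporter assay: after 16 h compound treatment and 2 h substrate loading, CellTiter-Glo is added and luminescence read 30 min later.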
The nature of assay [7]: qHTS assay to identify small molecule antagonists of the vitamin D receptor (VDR) signaling pathway - cell viability counter screen (AID 743225; active = well fitted curve in the direction sought with a large enough effect in the repeat runs; an effect the other way counts as inactive or inconclusive; note: nearly all actives have a fitted effect of over 50% in size). Put shortly:
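Cytotoxicity counter screen read by CellTiter-Glo luminescence (30 min, room temperature) in the same wells as the VDR-bla antagonist readout. HEK 293T VDR-UAS-bla cells had 16 h at 37C with compound and 3 nM (final) 1-alpha,25-dihydroxyvitamin D3, then 2 h with FRET substrate.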

The nature of assay [8]: qHTS assay to identify small molecule agonists of the NFkB signaling pathway (AID 1159509; active = well fitted curve in the direction sought with a large enough effect in the signal ratio in the repeat runs, not every such curve was filed as active; the % refers to the signal ratio; note: series mostly up to about 61 µM). Put shortly: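 NFkB-bla ME-180 cells carry a beta-lactamase reporter under an NF-kB response element. They were plated overnight, then exposed to compounds for 5 h at 37 C. Read-out is LiveBLAzer FRET after 1.5 hr at room temperature (405 nm excitation; 460/530 nm emission).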
Assay [9] is described as follows: qHTS assay to identify small molecule agonists of the NFkB signaling pathway - cell viability counter screen (AID 1159515). Note: series mostly up to about 61 µM; nearly all actives have a fitted effect of over 55% in size. Put shortly:
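Multiplexed viability readout: after the 5 hr compound exposure and 1.5 hr FRET substrate step, CellTiter-Glo reagent went into the same NFkB-bla ME-180 wells; ATP luminescence was measured after 30 min at room temperature.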

A short description of assay [10]: qHTS assay to identify small molecule agonists of the endoplasmic reticulum stress response signaling pathway (AID 1159516; active = well fitted activation curve with a large enough effect in the signal ratio in the repeat runs, not every such curve was filed as active; the % refers to the signal ratio). The essentials: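 Tox21 10K library screened in quantitative HTS format on ESRE-bla HeLa cells, a beta-lactamase reporter under ER stress response element control; 5 hr treatment, FRET read.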
Assay [11] in a line: qHTS assay to identify small molecule agonists of the endoplasmic reticulum stress response signaling pathway - cell viability counter screen (AID 1159517). Put shortly:
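CellTiter-Glo was added to wells already read for beta-lactamase FRET, and luminescence was recorded 30 min later. Cells: ESRE-bla HeLa, 1,500 per well, compound exposure 5 hr at 37 C.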

Assay [12] can be described thus: qHTS assay to identify small molecule antagonists of the retinoid-related orphan receptor gamma (ROR-gamma) signaling pathway - cell viability counter screen (AID 1159520; active = well fitted curve in the direction sought with a large enough effect in the repeat runs; an effect the other way counts as inactive or inconclusive; note: nearly all actives have a fitted effect of over 50% in size). The essentials: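 Tet-on ROR gamma CHO cells (1,000/well) were plated 4 hr, given compounds in DMSO for 2 hr at 37 C, then induced with 1 uM final doxycycline for 16 hr. Viability was read as ATP by CellTiter-Glo luminescence after 30 min.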

A short description of assay [13]: qHTS assay to identify small molecule agonists of the AP-1 signaling pathway - cell viability counter screen (AID 1159525). Note: nearly all actives have a fitted effect of over 55% in size. Put shortly:
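ME-180 AP-1-bla, 2500 cells/well, Opti-MEM + 0.5% dialyzed FBS; overnight 37 °C; cpd 15-pt titration, 5 h 37 °C; CellTiter-Glo 30 min RT; luminescence read; normalised to TOAB and DMSO controls.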

The nature of assay [14]: qHTS assay to identify small molecule agonists of the AP-1 signaling pathway (AID 1159526).
Assay [15] addresses Peroxisome proliferator-activated receptor delta (Homo sapiens) (UniProt Q03181). In words: qHTS assay to identify small molecule antagonists of the peroxisome proliferator-activated receptor delta (PPARd) signaling pathway (AID 743215; active = well fitted inhibition curve with a large enough effect in the signal ratio in the repeat runs, not every such curve was filed as active; the % refers to the signal ratio;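 note: cells stimulated with agonist L165041 at 300 nM final during compound exposure; series mostly up to about 62 µM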). The essentials: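 Inhibition of L165041-driven (300 nM final) PPARd signaling is scored in HEK293H UAS-bla cells. Exposure lasts 17 h at 37 C; beta-lactamase activity is then read by FRET substrate fluorescence after 2 h at room temperature.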

Assay [16] has as its target Bile acid receptor (Homo sapiens) (UniProt Q96RI1). Put plainly: qHTS assay to identify small molecule antagonists of the farnesoid-X-receptor (FXR) signaling pathway (AID 743217; active = well fitted inhibition curve with a large enough effect in the signal ratio in the repeat runs, not every such curve was filed as active; the % refers to the signal ratio). Put shortly: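 Antagonist mode against 50 uM (final) chenodeoxycholic acid stimulation in FXR-bla HEK 293T cells, 16 h at 37 °C. Inhibition detected as reduced beta-lactamase activity via LiveBLAzer B/G FRET fluorescence after 2 h at room temperature.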

Assay [17] in a line: qHTS assay to identify small molecule agonists of the farnesoid-X-receptor (FXR) signaling pathway - cell viability counter screen (AID 743218; active = well fitted curve in the direction sought with a large enough effect in the repeat runs; an effect the other way counts as inactive or inconclusive; note: nearly all actives have a fitted effect of over 45% in size). The essentials: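 Cytotoxicity counter-screen run in parallel, same wells: FXR-UAS-bla HEK 293T cells dosed 16 h at 37 C, viability read by CellTiter-Glo luminescence after 30 min at room temperature.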
Assay [18] deals with Peroxisome proliferator-activated receptor delta (Homo sapiens) (UniProt Q03181). Put plainly: qHTS assay to identify small molecule agonists of the peroxisome proliferator-activated receptor delta (PPARd) signaling pathway (AID 743212). The essentials: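 A PPARd-bla HEK293H line with beta-lactamase under an Upstream Activator Sequence is treated with compounds at 37 C. Substrate loading for 2 h at room temperature precedes the fluorescence measurement.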
Sequence of Peroxisome proliferator-activated receptor delta (Homo sapiens) (Q03181 whole entry, looked up): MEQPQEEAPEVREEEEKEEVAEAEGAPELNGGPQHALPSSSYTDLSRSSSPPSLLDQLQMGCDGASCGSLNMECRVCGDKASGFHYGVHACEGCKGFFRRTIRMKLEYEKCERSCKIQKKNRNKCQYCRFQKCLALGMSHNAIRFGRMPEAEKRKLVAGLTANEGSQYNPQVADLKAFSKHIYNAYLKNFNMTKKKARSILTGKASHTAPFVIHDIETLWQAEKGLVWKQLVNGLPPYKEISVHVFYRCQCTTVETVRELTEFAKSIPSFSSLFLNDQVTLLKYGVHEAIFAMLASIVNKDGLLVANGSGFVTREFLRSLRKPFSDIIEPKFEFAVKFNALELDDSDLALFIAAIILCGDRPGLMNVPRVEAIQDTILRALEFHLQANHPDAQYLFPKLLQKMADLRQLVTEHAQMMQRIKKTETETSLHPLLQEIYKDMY

Inconclusive results are not listed. Values without a mark were called inactive. Active and inactive are the calls of the source. Unless noted, calls come from the whole dose curve.

Sequence of Vitamin D3 receptor (Homo sapiens) (P11473 whole entry, looked up): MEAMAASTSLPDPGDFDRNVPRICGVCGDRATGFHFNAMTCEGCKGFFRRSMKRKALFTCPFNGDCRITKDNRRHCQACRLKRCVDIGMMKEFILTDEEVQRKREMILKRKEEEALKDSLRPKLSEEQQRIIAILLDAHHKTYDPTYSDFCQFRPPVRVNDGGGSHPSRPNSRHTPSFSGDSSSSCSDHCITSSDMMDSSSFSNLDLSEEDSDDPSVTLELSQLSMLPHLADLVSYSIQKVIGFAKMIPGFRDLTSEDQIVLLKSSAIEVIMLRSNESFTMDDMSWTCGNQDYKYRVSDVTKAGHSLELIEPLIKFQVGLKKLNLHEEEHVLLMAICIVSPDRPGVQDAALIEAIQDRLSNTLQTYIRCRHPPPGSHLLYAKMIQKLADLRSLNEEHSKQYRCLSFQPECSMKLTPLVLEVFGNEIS

With `CCOC(=O)[C@@H](C)Oc1ccc(Oc2nc3ccc(Cl)cc3o2)cc1`, the Potency entry in assay [1], in [2], in assay [3], in assay [6], in assay [7] and in [12] was “inactive” throughout. The molecule was classed as inactive in assay [4], in assay [5], in assay [8], in [9], in [10] and in assay [11]. The call in assay [13] and in assay [14] was inactive.
Consider `O=c1[nH]c2ccc(S(=O)CCN3CCC(Cc4ccc(F)cc4)CC3)cc2o1` (configuration not stated), for which the Potency result in assay [1], in assay [15], in [3], in [6], in [7] and in [12] was “inactive” each time. In addition, the call in assay [8], in [9], in [10], in [11], in [13] and in assay [14] was inactive.
Regarding `Cc1cc(S(=O)(=O)O)ccc1N=Nc1c(O)ccc2ccccc12`, the Potency entry in [1], in assay [16], in [17], in [2], in [3] and in [6] was “inactive” each time. Besides, the Potency result in assay [7] and in assay [12] was “inactive” in each case. The molecule was classed as inactive in assay [4], in assay [5], in [8], in [9], in [10] and in [11]. The outcome in [13] and in assay [14] was inactive.
Consider `CCC(=O)Oc1ccc(/C(CC)=C(\CC)c2ccc(OC(=O)CC)cc2)cc1`, for which the Potency entry in [18], in assay [3], in assay [7] and in [12] was “inactive” each time. The call in assay [5], in assay [8], in assay [9], in assay [10], in [11] and in [13] was inactive. In assay [14], the call was inactive. In addition, the Potency in assay [6] is 54.9 µM (active).
For `Fc1c(F)c(F)c(Br)c(F)c1F`, the Potency result in [18], in [1], in assay [17], in [3], in assay [6] and in assay [7] was “inactive” in each case. For the same molecule, the Potency result in assay [12] is “inactive”. In addition, the result in assay [4], in assay [8], in [9], in assay [10], in assay [11] and in assay [13] was inactive. Further, the molecule was called inactive in assay [14].
In the case of `CC(=O)CC(c1ccc([N+](=O)[O-])cc1)c1c(O)c2ccccc2oc1=O` (configuration not stated), the Potency result in assay [18], in [1], in assay [15], in [3], in assay [6] and in assay [7] was “inactive” each time. Moreover, the Potency entry in [12] is “inactive”. Further, the molecule was called inactive in [4], in assay [8], in assay [9], in [10], in assay [11] and in assay [13]. The outcome in [14] was inactive.
Regarding `COc1ccc(C(=O)c2cccc(O)c2)c(OC)c1`, the Potency result in [1], in [3], in assay [6], in assay [7] and in [12] was “inactive” throughout. Also, the molecule was called inactive in assay [4], in assay [5], in assay [8], in assay [9], in assay [10] and in assay [11]. Moreover, the molecule was classed as inactive in [13] and in assay [14].
Regarding `Cc1oc(C)c(C(=O)Nc2ccccc2)c1C`, the Potency result in [18], in assay [17] and in [12] was “inactive” each time. In addition, the molecule was called inactive in assay [4], in [5], in assay [8], in [9], in assay [10] and in [11]. For the same molecule, the call in assay [13] and in assay [14] was inactive.
As to `COc1cc2c(cc1OC)-c1cc(=Nc3c(C)cc(C)cc3C)n(C)c(=O)n1CC2`, the Potency result in assay [17], in assay [3], in [7] and in [12] was “inactive” in each case. Further, the molecule was called inactive in assay [5], in assay [8], in [9], in assay [10], in assay [11] and in [13]. In addition, the outcome in assay [14] was inactive.
